# Screens from PubChem BioAssay.
# Only some compounds are listed: those with a hit (about 3.9% of all), similar ones and a draw of the others.
# Vc quorum ag: induces V. cholerae light production without autoinducers | V. cholerae BH1578 lux reporter, luminescence, 6 h | activation, % at 18.7 µM | AID 588436 | 350,000 compounds, 0.16% hits; in the data active = activation mostly above about 9.7%, no sharp cut-off
# FBA Mtb inh: inhibitors of M. tuberculosis fructose-bisphosphate aldolase | purified M. tuberculosis FBA, fluorescence read-out | inhibition, % at 1 µM | 360,000 compounds, 2.3% hits | AID 588726; in the data active = inhibition above about 27%
# Target sequence (P9WQA3 whole entry, looked up): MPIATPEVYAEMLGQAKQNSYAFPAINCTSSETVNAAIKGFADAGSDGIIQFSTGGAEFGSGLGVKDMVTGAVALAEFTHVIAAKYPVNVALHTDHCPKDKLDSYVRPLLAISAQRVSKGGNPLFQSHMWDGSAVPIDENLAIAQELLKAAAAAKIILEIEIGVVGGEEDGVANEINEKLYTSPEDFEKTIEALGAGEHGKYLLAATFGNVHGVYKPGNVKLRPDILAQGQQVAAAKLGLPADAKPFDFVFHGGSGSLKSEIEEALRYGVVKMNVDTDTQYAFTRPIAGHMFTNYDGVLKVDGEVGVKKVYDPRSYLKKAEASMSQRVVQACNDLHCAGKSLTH
# GDH-TPI inh: inhibits GDH-TPI coupling enzymes, artifact for Mtb FBA screen. 360,000 compounds, 1.2% hits. GDH-TPI coupled enzyme counterscreen, NADH absorbance. inhibition, % at 4.8 µM. AID 588335
# CCHF vOTU inh: blocks the CCHF virus ovarian tumor domain protease. CCHFV vOTU protease, Pep-AMC fluorescence. inhibition, % at 11.5 µM. 370,000 compounds, 0.55% hits. AID 651958
# Numbers stand for hits; . = inactive; / = not tested or not shown; + = active, no number. Cut-off read from the data, not from the text of the source, unless noted: active = inhibition above about 30%; inactive = the rest.
SMILES,Vc quorum ag,FBA Mtb inh,GDH-TPI inh,CCHF vOTU inh
O=C(O)c1ccccc1CC(CCc1ccccc1)C(=O)O (centres undefined),.,.,.,.
Cc1cc(Br)ccc1NC(=O)c1ccc(-n2cncn2)c([N+](=O)[O-])c1,.,.,.,.
COc1ccc(-c2nc3ccccc3nc2-c2ccc(OC)c(OC)c2)cc1OC,.,.,.,.
CSc1ccc(/C=N/n2nnnc2N)cc1,.,.,43.2,.
COc1cc(/C=N/Nc2nc3ccccc3[nH]c2=O)ccc1O,.,.,.,.
CCCOc1ccc(NC(=O)C2CC(=O)N/C(=N/N=C(C)/C=C/c3ccc(N(C)C)cc3)S2)cc1 (centres undefined),.,.,32.2,.
N#Cc1c(-c2ccccc2)cc(-c2ccc3c(c2)OCO3)[nH]c1=O,.,.,.,.
Cc1cc(C)nc(N2CCN(CC(=O)NCc3ccccc3)CC2)n1,.,.,.,.
O=C(NCC(=O)N1CCN(S(=O)(=O)c2ccccc2F)CC1)c1ccc(Br)o1,.,.,.,.
CCCN1CCN(C(=O)C2CCN(S(=O)(=O)c3c(C)noc3/C=C/c3ccc(C)cc3)CC2)CC1,.,.,32,.
COc1ccc(CNC(=O)C(c2ccc(C)o2)N(C(=O)c2csnn2)c2ccc(C(C)C)cc2)cc1 (centres undefined),.,.,.,.
Fc1cccc(CSc2nc3ncc(Cl)cc3[nH]2)c1,.,.,.,.
COC(=O)c1ccc(/C=N/NC(=S)NC(C)C)cc1,.,.,48,.
CCc1ccc(CN(C)C(=O)c2cc(COc3cccc4cnccc34)on2)cc1,.,.,.,.
O=C(NCc1ccccc1)C1c2ccccc2OCC(=O)N1Cc1cccnc1 (centres undefined),/,/,/,.
COc1cc2c(oc(=O)c3cc(C)cc(OC)c32)c2c(C3OC(C)C(O)C(C)(O)C3O)ccc(O)c12 (centres undefined),.,.,.,.
O=[N+]([O-])c1ccc(N2CCSCC2)cc1,.,.,71.5,.
COc1cc(Br)ccc1C1CC(=O)C(C)C(c2ccc(Br)cc2OC)N1 (centres undefined),.,.,.,.
Cc1ccc(S(=O)(=O)NC(=O)Nc2ccc(N(C)C)cc2)cc1,.,.,.,50
O=c1nc2ccc(Cl)cn2c2ccc(S(=O)(=O)N3CCOCC3)cc12,.,176.3,.,.
C=C(C)Cn1c2ccc(NC(=O)CCOCC)cc2c(=O)n1C,.,+,.,.
Cc1ccnc2ccc(-c3nc4ccccc4o3)cc12,.,76,.,.
O=C(O)CCC(=O)c1ccc2c(c1)CCCC2,.,.,.,.
Cc1c(C(=O)Nc2ccc(S(=O)(=O)Nc3ncccn3)cc2)oc2ccccc12,.,.,.,.
C=CCNC(=O)/C(C#N)=C/c1c(N2CC(C)OC(C)C2)nc2ccccn2c1=O (centres undefined),.,126,.,.
SMILES,Vc quorum ag,FBA Mtb inh,GDH-TPI inh,CCHF vOTU inh
CCOC(=O)C1=NN(c2ccccc2)C2C(=O)N(c3ccccc3OC)C(=O)C12 (centres undefined),.,.,37.9,.
O=C1N/C(=N\N=C\c2ccccn2)SC1Cc1cccc(SC(F)F)c1 (centres undefined),.,.,47,.
COc1ccc(CNc2nc(-c3ccccc3)nc3ccccc23)cc1OC,.,.,.,32.0
Clc1ccc(-c2ccc(C=Nc3ccc(N4CCOCC4)cc3)o2)cc1,.,.,31.8,.
CCCCC1Cc2[nH]c(=S)[nH]c(=O)c2C(c2ccc(F)cc2)O1 (centres undefined),/,.,/,.
COC(=O)c1cn(NC(=O)Cc2ccc(Cl)c(Cl)c2)c(=O)c2ccccc12,.,.,.,.
O=C(CCCn1c(SCc2cc(=O)n3cc(Cl)ccc3n2)nc2ccccc2c1=O)NCC1CCCO1 (centres undefined),.,.,.,.
CCNc1nnc(-c2ccncc2)s1,.,136,.,.
Nc1nn2cc(-c3ccc(Br)cc3)nc2c2ccccc12,.,145.7,.,.
Cc1nc(NC(=O)c2cc3ccccc3o2)sc1C,.,.,31,.
Cc1cccc(CC2S/C(=N/N=C/c3ccco3)NC2=O)c1 (centres undefined),.,.,.,.
CC1=Nc2ccccc2/C1=C/c1c(O)[nH]c(=O)[nH]c1=O,.,.,.,.
O=C(/C=C/c1ccccc1)c1ccc2c(c1)OCO2,.,.,40,.
Cc1cccc(-c2cccc3nccn23)c1,.,+,.,.
CCCS(=O)(=O)c1c(S(=O)(=O)CCC)c2cc(-c3ccncc3)ccn2c1C(=O)OC,.,+,.,.
CCCn1c(=O)c(C(=O)Nc2ccccc2N)c(O)c2ccccc21,.,.,.,.
